From PubChem BioAssay
The list is not random: actives were taken first. Their share in the collection is about 3%.
SENP8 block-1 – blocks human SENP8 cleavage of Nedd8 substrate; AID 602440; inhibition, % at 20 µM; recombinant SENP8, Nedd8 substrate fluorescence; Q96LD8; 0.64% of 360,000 active; in the data active = inhibition mostly above about 40%, no sharp cut-off; inactive = mostly below about 27%
Target sequence (Q96LD8 whole entry, looked up): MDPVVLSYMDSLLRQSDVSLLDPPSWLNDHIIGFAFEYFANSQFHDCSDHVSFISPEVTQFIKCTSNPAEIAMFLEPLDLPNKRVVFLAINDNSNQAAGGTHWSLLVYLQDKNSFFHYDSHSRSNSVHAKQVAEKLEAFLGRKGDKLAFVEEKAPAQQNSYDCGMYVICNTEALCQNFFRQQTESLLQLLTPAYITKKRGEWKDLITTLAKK
PPC-1+TRAIL kill – kills PPC-1 cancer cells in the presence of TRAIL; cell killing (% activity), % at 4 µM or 5 µM; AID 1443; 0.41% of 220,000 active; PPC-1 cells + TRAIL, ATPLite viability luminescence;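 active = cell killing above 50% in the first pass at 4 µM, then a duplicate retest at 5 µM averaging 50% or more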
SENP6 inh – inhibitors of human SENP6 protease; Q9GZR1; Recombinant SENP6 catalytic domain, aminoluciferin luminescence; inhibition, % at 10 µM; 1.8% of 330,000 active;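 active = inhibition above about 50% at the single tested dose, limit read from the data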
Target sequence (Q9GZR1 628-1112 limits assumed): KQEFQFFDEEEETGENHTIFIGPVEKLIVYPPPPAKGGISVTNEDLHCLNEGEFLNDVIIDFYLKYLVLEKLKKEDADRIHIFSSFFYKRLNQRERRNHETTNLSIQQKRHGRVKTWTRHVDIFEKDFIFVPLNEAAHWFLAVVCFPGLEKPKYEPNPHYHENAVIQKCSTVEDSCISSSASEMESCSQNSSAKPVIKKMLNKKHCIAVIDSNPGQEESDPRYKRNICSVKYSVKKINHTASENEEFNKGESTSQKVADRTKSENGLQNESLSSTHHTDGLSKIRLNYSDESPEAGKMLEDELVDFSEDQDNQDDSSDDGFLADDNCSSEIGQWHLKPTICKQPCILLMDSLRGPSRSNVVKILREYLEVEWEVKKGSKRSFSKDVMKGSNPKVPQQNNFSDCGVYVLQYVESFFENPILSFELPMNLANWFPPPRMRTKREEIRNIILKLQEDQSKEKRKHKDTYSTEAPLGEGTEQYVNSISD
SENP7 block – inhibitors of human SENP7 protease | recombinant SENP7, Z-RLRGG-aminoluciferin luminescence, 40 min | Q9BQF6 | 1.5% of 330,000 active | inhibition, % at 5 µM;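 active = inhibition above about 50% at the single test dose, limit read from the data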
C8 TRAIL sens – caspase-8 TRAIL sensitization | inhibition (viability loss, TRAIL sensitization), % at 10 µM | 1% of 360,000 active | NB7+C8 cells + TRAIL, ATPlite viability luminescence;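 active = compounds causing at least 50% loss of cell viability in the single-dose screen, relative to plate controls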
SENP8 block-2 – inhibitors of human SENP8 protease; inhibition, % at 10 µM; AID 2540; Q96LD8; purified SENP8, Z-RLRGG-aminoluciferin cleavage, luminescence; 1.2% of 330,000 active; in the data active = inhibition above about 50%
SENP8 confirm – confirmation of human SENP8 protease inhibitors. shares compounds with SENP7 block. 40% of 6,200 active. inhibition, % at 12.5 µM. Recombinant SENP8, Z-RLRGG-aminoluciferin luminescence, 60 min;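 active = mean inhibition across replicates above about 50%, limit read from the data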
SENP6 confirm – human SENP6 inhibition, confirmed. recombinant SENP6, Z-RLRGG-aminoluciferin luminescence. inhibition, % at 12.5 µM. shares compounds with SENP7 block. 58% of 6,200 active
SENP7 conf – human SENP7 inhibition, confirmed; shares compounds with SENP7 block; AID 488917; inhibition, % at 12.5 µM; recombinant SENP7, Z-RLRGG-aminoluciferin luminescence, 40 min; 69% of 6,200 active
Casp3 select – caspase-3 inhibition (SENP selectivity assay); shares compounds with SENP7 block; purified caspase-3, Z-DEVD-aminoluciferin luminescence, 60 min; inhibition, % at 12.5 µM; 60% of 6,200 active; AID 488918;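 active = mean inhibition above about 50%, limit read from the data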
SENP luc ctr – interferes with luciferase luminescence in SENP counter-screen; shares compounds with SENP7 block; Pre-incubated SENP8/Z-RLRGG-aminoluciferin, luciferase luminescence interference; inhibition, % at 12.5 µM; 39% of 6,200 active;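 active = mean inhibition above about 50% when retested at one dose, limit read from the data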
Large screens that a line does not name were inactive (follow-up assays come after a bar, where shown).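 The calls were made as follows, unless noted: active = mean inhibition above about 50% in the one-dose retest (limit read from the data); inactive = the rest.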

Cc1ccc(S(=O)(=O)N2CCOCC2)cc1C(=O)NCCN1C(=O)S/C(=C\c2ccccc2Cl)C1=O	none
CCOC(=O)c1sc(Nc2ccccc2Cl)nc1C	SENP6 inh 62.6 | SENP8 confirm inactive | SENP6 confirm inactive | SENP7 conf 73.1 | Casp3 select inactive | SENP luc ctr inactive
CC(=O)c1sc2nc(-c3cccs3)ccc2c1N	none
COc1cccc(-c2ccc3c(N)c(C(=O)NC4CC4)sc3n2)c1	SENP6 inh 59.7 | SENP8 confirm inactive | SENP6 confirm inactive | SENP7 conf inactive | Casp3 select inactive | SENP luc ctr inactive
CCC(Sc1nc2ncccc2[nH]1)C(=O)NCCc1ccccc1 (stereo not given)	none (no result: PPC-1+TRAIL kill)
CCCCNC(=O)C1C(c2ccc(OC)cc2)=Nc2ccccc2N1C(=O)Cc1cc(OC)cc(OC)c1 (stereo not given)	none (no result: PPC-1+TRAIL kill, SENP6 inh, SENP7 block, SENP8 block-2)
O=c1c(N2CCOCC2)coc2ccccc12	none
C=CCC(C(=O)OC)(C(=O)OC)c1ccc(C(F)(F)F)cc1[N+](=O)[O-]	none
COCC(=O)Nc1ccc(OCc2ccccc2)cc1	none
CC(C)C[C@H]1CNC(=O)C(=O)N1C[C@H]1CCCN1C[C@H](CC(C)C)N1C[C@H](CC(C)C)N(CCc2ccccc2)C(=O)C1=O	none (no result: PPC-1+TRAIL kill, SENP6 inh, SENP7 block, SENP8 block-2)
N#Cc1c(/N=C/c2cccs2)sc2c1CCC2	SENP6 inh 65, SENP7 block 95, SENP8 block-2 79 | SENP8 confirm inactive | SENP6 confirm inactive | SENP7 conf inactive | Casp3 select inactive | SENP luc ctr inactive
Nc1c(C(=O)NCCN2CCOCC2)c2nc3ccccc3nc2n1CCc1ccccc1	none
O=C(O)c1cc(Nc2cc(Cl)c3nonc3c2[N+](=O)[O-])ccc1O	none (no result: PPC-1+TRAIL kill)
Cc1ccc2c(c1)sc1nncn12	none (no result: PPC-1+TRAIL kill, SENP6 inh, SENP7 block, SENP8 block-2)
CSCC[C@H](NC(=O)[C@@H]1CSC2c3ccccc3C(=O)N21)C(=O)NC1CCCC1 (stereo not given in full)	none (no result: PPC-1+TRAIL kill)
Cc1cccc(NC(=O)c2cc3ccccc3o2)c1	SENP6 inh 94, SENP7 block 94, SENP8 block-2 87 | SENP8 confirm inactive | SENP6 confirm 94 | SENP7 conf 101 | Casp3 select 91 | SENP luc ctr 92
O=C(Nc1nc2ccc(F)cc2s1)c1ccc([N+](=O)[O-])o1	none (no result: PPC-1+TRAIL kill, SENP6 inh, SENP7 block, SENP8 block-2)
O=C(O)c1cccc(COc2ccc3c(c2)CCC3)c1	SENP6 inh 97.0, SENP7 block 98.9, C8 TRAIL sens 62.7, SENP8 block-2 97.2 | SENP8 confirm inactive | SENP6 confirm 100.9 | SENP7 conf 103.6 | Casp3 select 98.9 | SENP luc ctr 99.6
CCSc1nnc(NC(=O)c2cccnc2Cl)s1	none
c1ccc(-c2ccc(-c3ccccn3)s2)nc1	SENP6 inh 83, SENP7 block 84, SENP8 block-2 76 | SENP8 confirm 75 | SENP6 confirm 81 | SENP7 conf 97 | Casp3 select 86 | SENP luc ctr inactive
CCOc1cc(C)nc(N2CCC(C(=O)NCC3CCCO3)CC2)n1 (stereo not given)	none (no result: PPC-1+TRAIL kill, SENP6 inh, SENP7 block, SENP8 block-2)
CC(=O)N(/N=C1\Sc2ccccc2C1=O)c1ccc(C)cc1C	SENP6 inh 87, SENP7 block 70, SENP8 block-2 83 | SENP8 confirm inactive | SENP6 confirm 65 | SENP7 conf inactive | Casp3 select inactive | SENP luc ctr inactive
CSc1ccc(-c2ccco2)nn1	none
Nc1nc(-c2ccc(C(=O)O)cc2)cs1	none
O=C(Nc1cccc(O)c1)c1noc2c1CCc1ccccc1-2	SENP6 inh 97.2, SENP7 block 98.6, C8 TRAIL sens 71.3, SENP8 block-2 95.5 | SENP8 confirm 94.5 | SENP6 confirm 95.7 | SENP7 conf 102.5 | Casp3 select 93.5 | SENP luc ctr 92.5
COc1ccc2oc(=O)c(C(=O)Nc3ccccc3C)cc2c1	SENP6 inh 64.9, SENP7 block 73.7 (no result: PPC-1+TRAIL kill) | SENP8 confirm inactive | SENP6 confirm inactive | SENP7 conf inactive | Casp3 select 50.3 | SENP luc ctr inactive
Cc1ccc(NC(=O)CNC(=O)c2ccco2)cc1	none (no result: PPC-1+TRAIL kill)
NC(=O)CSc1nc(C2CC2)nc2sc3c(c12)CCCC3	SENP6 inh 75, SENP7 block 68, SENP8 block-2 74 | SENP8 confirm inactive | SENP6 confirm inactive | SENP7 conf inactive | Casp3 select inactive | SENP luc ctr inactive
COc1ccc(C(=O)/C=C/c2ccccc2F)c(OC(=O)c2ccc([N+](=O)[O-])cc2)c1	SENP6 inh 60 | SENP8 confirm inactive | SENP6 confirm inactive | SENP7 conf inactive | Casp3 select inactive | SENP luc ctr inactive
COc1ccc(NS(=O)(=O)c2csc(C(N)=O)c2)cc1	none (no result: PPC-1+TRAIL kill)
O=C(Nc1ccc2c(c1)OCCO2)c1ccccc1	SENP6 inh 68, SENP7 block 79, C8 TRAIL sens 51, SENP8 block-2 61 (no result: PPC-1+TRAIL kill) | SENP8 confirm inactive | SENP6 confirm 61 | SENP7 conf 90 | Casp3 select 87 | SENP luc ctr 68
Cc1ccnc(NC(=O)CNC(=O)c2cccs2)c1	none (no result: PPC-1+TRAIL kill)
NS(=O)(=O)c1ccc(NC(=O)COC(=O)c2ccc([N+](=O)[O-])s2)cc1	SENP8 block-2 59 | SENP8 confirm inactive | SENP6 confirm 86 | SENP7 conf inactive | Casp3 select inactive | SENP luc ctr inactive
CCCSc1cc(NCCOC(C)=O)c([N+](=O)[O-])c2nonc12	none
COc1ccccc1NS(=O)(=O)c1cccc(-n2c(O)c(C=Nc3ccccc3C(=O)O)c3ccccc3c2=O)c1	SENP6 inh 51.6 | SENP8 confirm inactive | SENP6 confirm inactive | SENP7 conf inactive | Casp3 select inactive | SENP luc ctr inactive
Cc1ccc(C)c(NC(=S)Nc2cccc3cnccc23)c1	SENP6 inh 79, SENP7 block 54, SENP8 block-2 77 | SENP8 confirm inactive | SENP6 confirm inactive | SENP7 conf inactive | Casp3 select inactive | SENP luc ctr inactive
CCNC(=O)C1(C)CCCN(Cc2noc(-c3c(C)noc3C)n2)C1 (stereo not given)	none (no result: PPC-1+TRAIL kill, SENP6 inh, SENP7 block, SENP8 block-2)
Nc1c(C(=O)O)ccc2c1C(=O)c1ccccc1C2=O	SENP8 block-2 54 | SENP8 confirm 69 | SENP6 confirm 66 | SENP7 conf 83 | Casp3 select 79 | SENP luc ctr 73
O=C(O)c1cccc(NC(=O)c2cccc(NC(=O)C3CCCO3)c2)c1 (stereo not given)	SENP6 inh 63, SENP8 block-2 55 | SENP8 confirm 74 | SENP6 confirm 72 | SENP7 conf 90 | Casp3 select 69 | SENP luc ctr 54
CCCC[n+]1ccn(C2=C([O-])c3ccccc3C(=O)/C2=N\S(=O)(=O)c2ccc(Cl)cc2)c1	SENP8 block-1 48.4, SENP6 inh 57.0 | SENP8 confirm inactive | SENP6 confirm 50.5 | SENP7 conf inactive | Casp3 select inactive | SENP luc ctr inactive
